In all, about 16,000 sequences were measured (“rpm ratio (pull-down/input)”: median about 0.94, highest 2% from about 1.7 on). What follows is part of a selection rich in the highest values, with near analogues and random picks from the rest.

This assay has as its target T1, MBP-FoxP1dN (Mus musculus, UniProt P58462 326-579).
T1 sequence: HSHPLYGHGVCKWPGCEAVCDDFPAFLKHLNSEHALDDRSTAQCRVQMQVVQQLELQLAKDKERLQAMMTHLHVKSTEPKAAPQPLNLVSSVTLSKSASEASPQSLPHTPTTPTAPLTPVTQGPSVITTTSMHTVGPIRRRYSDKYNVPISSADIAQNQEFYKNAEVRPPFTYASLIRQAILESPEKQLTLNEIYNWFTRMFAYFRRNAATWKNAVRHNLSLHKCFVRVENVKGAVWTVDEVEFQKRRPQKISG
The assay can be described thus: PD-seq (MBP pull-down with sequencing); 20 mM Tris-HCl pH 7.5, 100 mM NaCl, 1.5 mM MgCl2, 0.4 uM protein, 0.1 uM dsDNA library, 30 min, room temperature, amylose pull-down; high values mean tight binding. The note with it: protein: recombinant; tags: His6-MBP; chain copies: 2; dsDNA, one strand shown. The method, boiled down:
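Binding is the reads-per-million enrichment of pull-down relative to input, pooled across replicates. For this, 0.4 µM His6-MBP-tagged mouse FoxP3 or FoxP1 fragment lacking the N-terminus, made in E. coli, was incubated with 0.1 µM Klenow-filled double-stranded degenerate DNA library for 30 min at room temperature in Tris pH 7.5 buffer with NaCl and MgCl2. Complexes bound to amylose resin were washed three times before proteinase K released the DNA for PCR barcoding and Illumina sequencing.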
In the case of “GATGATTGTTCTCCCAGCTGATGAATTTTTTGACTCGAGTAAACAAATTTTCCTAATCTTTCTGTTCAAGCGCCATCTAC”, the binding signal was 0.935 RPM ratio (pull-down/input). On to “GATGATTGTTCTCCCAGCTGATGAATTAGGCTTGTCGAGTAAACAAATTTTCCTAATCTTTCTGTTCAAGCGCCATCTAC”, for which the binding signal was 0.93 RPM ratio (pull-down/input). Turning to “GATGATTGTTCTCCCAGCTGATGAATTCAGATTATCGAGTAAACAAATTTTCCTAATCTTTCTGTTCAAGCGCCATCTAC”, the binding signal is 0.977 RPM ratio (pull-down/input). With “GATGATTGTTCTCCCAGCTGATGAATTTCCTATATCGAGTAAACAAATTTTCCTAATCTTTCTGTTCAAGCGCCATCTAC” the figure was 0.903 RPM ratio (pull-down/input); with “GATGATTGTTCTCCCAGCTGATGAATTTCTTGCATCGAGTAAACAAATTTTCCTAATCTTTCTGTTCAAGCGCCATCTAC”, 1.27 RPM ratio (pull-down/input). In the case of “GATGATTGTTCTCCCAGCTGATGAATTATATTTATCGAGTAAACAAATTTTCCTAATCTTTCTGTTCAAGCGCCATCTAC”, the binding signal was 2.43 RPM ratio (pull-down/input).

In the case of “GATGATTGTTCTCCCAGCTGATGAATTATTTGTCTCGAGTAAACAAATTTTCCTAATCTTTCTGTTCAAGCGCCATCTAC”, the binding signal is 1.66 RPM ratio (pull-down/input). For “GATGATTGTTCTCCCAGCTGATGAATTAAATGTATCGAGTAAACAAATTTTCCTAATCTTTCTGTTCAAGCGCCATCTAC”, the binding signal was 1.4 RPM ratio (pull-down/input). Next, “GATGATTGTTCTCCCAGCTGATGAATTTTCATCCTCGAGTAAACAAATTTTCCTAATCTTTCTGTTCAAGCGCCATCTAC”: 0.875 RPM ratio (pull-down/input); “GATGATTGTTCTCCCAGCTGATGAATTTATTTTGTCGAGTAAACAAATTTTCCTAATCTTTCTGTTCAAGCGCCATCTAC”: 1.62 RPM ratio (pull-down/input); “GATGATTGTTCTCCCAGCTGATGAATTATGAGTCTCGAGTAAACAAATTTTCCTAATCTTTCTGTTCAAGCGCCATCTAC”: 0.886 RPM ratio (pull-down/input). Next, “GATGATTGTTCTCCCAGCTGATGAATTTATCAGATCGAGTAAACAAATTTTCCTAATCTTTCTGTTCAAGCGCCATCTAC”: 1.03 RPM ratio (pull-down/input); “GATGATTGTTCTCCCAGCTGATGAATTAGCAGGATCGAGTAAACAAATTTTCCTAATCTTTCTGTTCAAGCGCCATCTAC”: 0.814 RPM ratio (pull-down/input). Next, “GATGATTGTTCTCCCAGCTGATGAATTCATCAGCTCGAGTAAACAAATTTTCCTAATCTTTCTGTTCAAGCGCCATCTAC”: 0.818 RPM ratio (pull-down/input); “GATGATTGTTCTCCCAGCTGATGAATTTCTGTACTCGAGTAAACAAATTTTCCTAATCTTTCTGTTCAAGCGCCATCTAC”: 0.909 RPM ratio (pull-down/input). For “GATGATTGTTCTCCCAGCTGATGAATTCGCTGTATCGAGTAAACAAATTTTCCTAATCTTTCTGTTCAAGCGCCATCTAC”, the binding signal was 1.04 RPM ratio (pull-down/input). With “GATGATTGTTCTCCCAGCTGATGAATTACAGTGTTCGAGTAAACAAATTTTCCTAATCTTTCTGTTCAAGCGCCATCTAC” the figure was 1.16 RPM ratio (pull-down/input). Consider “GATGATTGTTCTCCCAGCTGATGAATTGATGTTTTCGAGTAAACAAATTTTCCTAATCTTTCTGTTCAAGCGCCATCTAC”, for which the binding signal was 2.82 RPM ratio (pull-down/input). On to “GATGATTGTTCTCCCAGCTGATGAATTATTAATGTCGAGTAAACAAATTTTCCTAATCTTTCTGTTCAAGCGCCATCTAC”, for which the binding signal was 1.35 RPM ratio (pull-down/input). With “GATGATTGTTCTCCCAGCTGATGAATTCAACTAGTCGAGTAAACAAATTTTCCTAATCTTTCTGTTCAAGCGCCATCTAC” the figure was 0.877 RPM ratio (pull-down/input). With “GATGATTGTTCTCCCAGCTGATGAATTATTTACGTCGAGTAAACAAATTTTCCTAATCTTTCTGTTCAAGCGCCATCTAC” the figure was 2.19 RPM ratio (pull-down/input); with “GATGATTGTTCTCCCAGCTGATGAATTCGTCAGTTCGAGTAAACAAATTTTCCTAATCTTTCTGTTCAAGCGCCATCTAC”, 0.905 RPM ratio (pull-down/input); with “GATGATTGTTCTCCCAGCTGATGAATTGTTTTACTCGAGTAAACAAATTTTCCTAATCTTTCTGTTCAAGCGCCATCTAC”, 1.42 RPM ratio (pull-down/input). Next, “GATGATTGTTCTCCCAGCTGATGAATTTGGCGTCTCGAGTAAACAAATTTTCCTAATCTTTCTGTTCAAGCGCCATCTAC”: 0.85 RPM ratio (pull-down/input). As for “GATGATTGTTCTCCCAGCTGATGAATTTTGAAAATCGAGTAAACAAATTTTCCTAATCTTTCTGTTCAAGCGCCATCTAC”, the binding signal is 1.14 RPM ratio (pull-down/input). Take “GATGATTGTTCTCCCAGCTGATGAATTTTAGGGGTCGAGTAAACAAATTTTCCTAATCTTTCTGTTCAAGCGCCATCTAC”: the binding signal was 0.805 RPM ratio (pull-down/input). On to “GATGATTGTTCTCCCAGCTGATGAATTTATGATATCGAGTAAACAAATTTTCCTAATCTTTCTGTTCAAGCGCCATCTAC”, for which the binding signal was 1.33 RPM ratio (pull-down/input). Regarding “GATGATTGTTCTCCCAGCTGATGAATTTGATTCCTCGAGTAAACAAATTTTCCTAATCTTTCTGTTCAAGCGCCATCTAC”, the binding signal was 0.839 RPM ratio (pull-down/input). With “GATGATTGTTCTCCCAGCTGATGAATTTTTCGGATCGAGTAAACAAATTTTCCTAATCTTTCTGTTCAAGCGCCATCTAC” the figure was 0.904 RPM ratio (pull-down/input). In the case of “GATGATTGTTCTCCCAGCTGATGAATTCTAAACATCGAGTAAACAAATTTTCCTAATCTTTCTGTTCAAGCGCCATCTAC”, the binding signal was 2.07 RPM ratio (pull-down/input).

Take “GATGATTGTTCTCCCAGCTGATGAATTGACAGTTTCGAGTAAACAAATTTTCCTAATCTTTCTGTTCAAGCGCCATCTAC”: the binding signal is 1.26 RPM ratio (pull-down/input).

These data come from paper PMC12820563, “FoxP3 forms a head-to-head dimer in vivo and stabilizes its multimerization on adjacent microsatellites”.
